Source: the supplement of paper PMC8728848
The sample as a whole holds a higher share of the strongest signals than the screen did.

How the values were obtained:
Assay in all cases: glycan array binding signal (z-score within array); higher = stronger binding
Conditions in all cases: glycan notation: IUPAC condensed, linker removed
[1] = biological target: Fuc(a1-2)Gal(b1-3)GalNAc(b1-3)Gal
Outline: (§1)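 Glycan array data were curated from 3228 arrays in the Consortium for Functional Glycomics database and kept only where the protein sequence was available. Glycan names were converted to IUPAC-condensed notation, and columns mapping to the same glycan were averaged. The binding signal is a within-array Z-score, averaged across arrays of the same protein sequence at different concentrations or buffers and across linkers. Negative Z-scores can be read as non-binding.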

[2] = biological target: Fuc(a1-2)Gal(b1-3)[Fuc(a1-4)]GlcNAc
Outline: as §1

[3] = biological target: Fuc(a1-2)Gal(b1-3)[Fuc(a1-4)]GlcNAc(b1-3)[Gal(b1-4)GlcNAc(b1-6)]Gal(b1-4)Glc
Outline: as §1

[4] = biological target: Fuc(a1-2)Gal(b1-4)GlcNAc(b1-3)Gal(b1-4)GlcNAc(b1-2)Man(a1-3)[Fuc(a1-2)Gal(b1-4)GlcNAc(b1-3)Gal(b1-4)GlcNAc(b1-2)Man(a1-6)]Man(b1-4)GlcNAc(b1-4)GlcNAc
Outline: as §1

[5] = biological target: Fuc(a1-2)Gal(b1-4)[Fuc(a1-3)]GlcNAc(b1-3)Gal(b1-4)[Fuc(a1-3)]GlcNAc
Outline: as §1

[6] = biological target: Fuc(a1-2)[Gal(a1-3)]Gal(b1-4)GlcNAc(b1-2)Man(a1-3)[Fuc(a1-2)[Gal(a1-3)]Gal(b1-4)GlcNAc(b1-2)Man(a1-6)]Man(b1-4)GlcNAc(b1-4)GlcNAc
Outline: as §1

[7] = biological target: Fuc(a1-2)[Gal(a1-3)]Gal(b1-4)GlcNAc(b1-3)GalNAc
Outline: as §1

[8] = biological target: Fuc(a1-2)[GalNAc(a1-3)]Gal(b1-3)GlcNAc(b1-6)GalNAc
Outline: as §1

[9] = biological target: Fuc(a1-2)[GalNAc(a1-3)]Gal(b1-4)GlcNAc(b1-2)Man(a1-3)[Fuc(a1-2)[GalNAc(a1-3)]Gal(b1-4)GlcNAc(b1-2)Man(a1-6)]Man(b1-4)GlcNAc(b1-4)GlcNAc
Outline: as §1

[10] = biological target: Fuc(a1-2)[GalNAc(a1-3)]Gal(b1-4)GlcNAc(b1-3)Gal(b1-4)GlcNAc(b1-3)Gal(b1-4)GlcNAc
Outline: as §1

[11] = biological target: Fuc(a1-2)[GalNAc(b1-3)]Gal
Outline: as §1

[12] = biological target: Fuc(a1-3)[GalNAc(b1-4)]GlcNAc
Outline: as §1

[13] = biological target: Gal(a1-3)Gal(b1-4)GlcNAc(b1-2)Man
Outline: as §1

[14] = biological target: Gal(a1-3)Gal(b1-4)GlcNAc(b1-2)Man(a1-3)[Gal(a1-3)Gal(b1-4)GlcNAc(b1-2)Man(a1-6)]Man(b1-4)GlcNAc(b1-4)GlcNAc
Outline: as §1

[15] = biological target: Gal(a1-3)[Gal(a1-4)]Gal(b1-4)GlcNAc
Outline: as §1

Gal(a1-4)Gal(b1-4)Glc = biological target: Gal(a1-4)Gal(b1-4)Glc
Outline: as §1

[16] = biological target: Gal(b1-3)[Fuc(a1-4)]GlcNAc(b1-2)Man
Outline: as §1

[17] = biological target: Gal(b1-3)[Fuc(a1-4)]GlcNAc(b1-3)Gal(b1-3)[Fuc(a1-4)]GlcNAc
Outline: as §1

[18] = biological target: Gal(b1-4)GalNAc(a1-3)[Fuc(a1-2)]Gal(b1-4)GlcNAc
Outline: as §1

Gal(b1-4)GlcNAc(b1-2)Man = biological target: Gal(b1-4)GlcNAc(b1-2)Man
Outline: as §1

[19] = biological target: Gal(b1-4)GlcNAc(b1-6)GalNAc
Outline: as §1

Gal(b1-6)Gal = biological target: Gal(b1-6)Gal
Outline: as §1

Gal3S(b1-3)GalNAc = biological target: Gal3S(b1-3)GalNAc
Outline: as §1

Gal3S(b1-4)GlcNAc = biological target: Gal3S(b1-4)GlcNAc
Outline: as §1

[20] = biological target: Gal3S(b1-4)[Fuc(a1-3)]Glc6S
Outline: as §1

[21] = biological target: Gal3S(b1-4)[Fuc(a1-3)]GlcNAc
Outline: as §1

Gal4S6S(b1-4)GlcNAc = biological target: Gal4S6S(b1-4)GlcNAc
Outline: as §1

[22] = biological target: GalNAc(b1-4)GlcNAc(b1-2)Man
Outline: as §1

GalNAc(b1-4)GlcNAc6S = biological target: GalNAc(b1-4)GlcNAc6S
Outline: as §1

[23] = biological target: GlcNAc(b1-2)Man(a1-3)[GlcNAc(b1-4)][GlcNAc(b1-2)Man(a1-6)]Man(b1-4)GlcNAc(b1-4)[Fuc(a1-6)]GlcNAc
Outline: as §1

GlcNAc(b1-3)Fuc = biological target: GlcNAc(b1-3)Fuc
Outline: as §1

[24] = biological target: GlcNAc(b1-3)Gal(b1-4)GlcNAc(b1-2)[GlcNAc(b1-3)Gal(b1-4)GlcNAc(b1-6)]Man(a1-6)[GlcNAc(b1-3)Gal(b1-4)GlcNAc(b1-2)Man(a1-3)]Man(b1-4)GlcNAc(b1-4)GlcNAc
Outline: as §1

[25] = biological target: GlcNAc(b1-3)[GlcNAc(b1-4)][GlcNAc(b1-6)]GlcNAc
Outline: as §1

[26] = biological target: GlcNAc(b1-4)GlcNAc(b1-4)GlcNAc
Outline: as §1

[27] = biological target: GlcNAc(b1-6)Gal(b1-4)GlcNAc
Outline: as §1

[28] = biological target: Man(a1-3)[Man(a1-6)]Man(b1-4)GlcNAc(b1-4)GlcNAc
Outline: as §1

[29] = biological target: Neu5Ac(a2-3)Gal(b1-3)GalNAc(b1-4)[Neu5Ac(a2-8)Neu5Ac(a2-3)]Gal(b1-4)Glc
Outline: as §1

[30] = biological target: Neu5Ac(a2-3)Gal(b1-3)GlcNAc
Outline: as §1

[31] = biological target: Neu5Ac(a2-3)Gal(b1-3)GlcNAc(b1-4)Gal(b1-4)Glc
Outline: as §1

[32] = biological target: Neu5Ac(a2-3)Gal(b1-3)[Fuc(a1-4)]GlcNAc(b1-3)Gal(b1-3)[Fuc(a1-4)]GlcNAc
Outline: as §1

[33] = biological target: Neu5Ac(a2-3)Gal(b1-3)[Fuc(a1-4)]GlcNAc(b1-3)Gal(b1-4)[Fuc(a1-3)]GlcNAc
Outline: as §1

[34] = biological target: Neu5Ac(a2-3)Gal(b1-4)[Fuc(a1-3)]GlcNAc(b1-3)GalNAc
Outline: as §1

[35] = biological target: Neu5Ac(a2-3)Gal(b1-4)[Fuc(a1-3)]GlcNAc(b1-6)[Gal(b1-3)]GalNAc
Outline: as §1

[36] = biological target: Neu5Ac(a2-6)Gal(b1-4)GlcNAc(b1-3)Gal(b1-4)[Fuc(a1-3)]GlcNAc(b1-3)Gal(b1-4)[Fuc(a1-3)]GlcNAc
Outline: as §1

[37] = biological target: Neu5Ac(a2-6)Gal(b1-4)GlcNAc(b1-6)[Gal(b1-3)]GalNAc
Outline: as §1

[38] = biological target: Neu5Gc(a2-3)Gal(b1-3)GlcNAc
Outline: as §1

Neu5Gc(a2-3)Gal(b1-4)Glc = biological target: Neu5Gc(a2-3)Gal(b1-4)Glc
Outline: as §1

B1: Blon0732mut (Bifidobacterium longum) (protein)
chain: MPTSEHKADDATRHLTLIPAPVTLEYTHGTALIGPLVTIEDADQSWETLPIEQLSDELRHRYGVTVLRRRTHGTVISLGLDSRLAHDEYTLDVSESEGIRVRGGGESGLRYGLQTLRQIIGQTSRAIPCLHIQDKPAFAVRAYSLDVTRGRVPTMEFLTWFVDQLALYKYNQFQLYVEHAFAFVELSEAWRGTDPLTAADITYLDEYCARRGIELVPSLATFGHMYMNLRTREHRGLGEFPEDADRPFSFIERMEHHTLNAADPKAHDFASRLIEEYAPLFRSKSFNIGGNETFDLGRGRSAQDAPEAGRDELYAGFVRDLCETLARHGRQPMLWADIALESPRTMDLLPGDITMLNWMYEPQIDESKIQTIATQGRRQFVCPAVRAWSRFFPDYAGAWLNTYHMALAGTKYDAEGMVVTDWGDYGHVNDPRLSVPGLCYGAQNAWNPIEIDAHEMNRRISALVYGDESGRIMDCLARIDSDGVSFPWDLAVQVLELEYGSGTGALNMDVAACMERSSGGKLTLDRTLGCDDARRRMLQWNRERIERRRDCDQVLRDCGDAFAGLDKGGLTAEFLSVMLDGQRLFNELGEELLALADGKDVGSGANRLAADLELWFERYRAQWLSVGRHAELARIAHVVWSLADILRRGAL
- glycan array binding signal (z-score) [1]: -1.26
- glycan array binding signal (z-score) [2]: 0.087
- glycan array binding signal (z-score) [3]: -0.87
- glycan array binding signal (z-score) [4]: -0.325
- glycan array binding signal (z-score) [5]: 0.489
- glycan array binding signal (z-score) [6]: -0.864
- glycan array binding signal (z-score) [7]: -0.533
- glycan array binding signal (z-score) [8]: -0.809
- glycan array binding signal (z-score) [9]: 0.397
- glycan array binding signal (z-score) [10]: 0.035
- glycan array binding signal (z-score) [11]: 0.44
- glycan array binding signal (z-score) [12]: 1.89
- glycan array binding signal (z-score) [13]: -0.505
- glycan array binding signal (z-score) [14]: 0.086
- glycan array binding signal (z-score) [15]: 5.9
- glycan array binding signal (z-score) (Gal(a1-4)Gal(b1-4)Glc): 2.6
- glycan array binding signal (z-score) [16]: -0.411
- glycan array binding signal (z-score) [17]: -0.751
- glycan array binding signal (z-score) [18]: 0.345
- glycan array binding signal (z-score) (Gal(b1-4)GlcNAc(b1-2)Man): 1.31
- glycan array binding signal (z-score) [19]: 0.168
- glycan array binding signal (z-score) (Gal(b1-6)Gal): -0.313
- glycan array binding signal (z-score) (Gal3S(b1-3)GalNAc): 1.16
- glycan array binding signal (z-score) (Gal3S(b1-4)GlcNAc): -0.019
- glycan array binding signal (z-score) [20]: 4.3
- glycan array binding signal (z-score) [21]: 3.42
- glycan array binding signal (z-score) (Gal4S6S(b1-4)GlcNAc): 2.26
- glycan array binding signal (z-score) [22]: 0.028
- glycan array binding signal (z-score) (GalNAc(b1-4)GlcNAc6S): -0.46
- glycan array binding signal (z-score) [23]: -0.15
- glycan array binding signal (z-score) (GlcNAc(b1-3)Fuc): -1.38
- glycan array binding signal (z-score) [24]: 3.03
- glycan array binding signal (z-score) [25]: 5.26
- glycan array binding signal (z-score) [26]: -0.223
- glycan array binding signal (z-score) [27]: 0.074
- glycan array binding signal (z-score) [28]: -0.261
- glycan array binding signal (z-score) [29]: 3.81
- glycan array binding signal (z-score) [30]: -0.428
- glycan array binding signal (z-score) [31]: 0.176
- glycan array binding signal (z-score) [32]: -0.898
- glycan array binding signal (z-score) [33]: -0.002
- glycan array binding signal (z-score) [34]: 2.5
- glycan array binding signal (z-score) [35]: 0.262
- glycan array binding signal (z-score) [36]: 2.6
- glycan array binding signal (z-score) [37]: 0.982
- glycan array binding signal (z-score) [38]: -0.667
- glycan array binding signal (z-score) (Neu5Gc(a2-3)Gal(b1-4)Glc): 2.58
